Test results from PMC9574860, “Chemical Toolkit for PARK7: Potent, Selective, and High-Throughput” (Journal of Medicinal Chemistry, 2022).
In all, about 7,900 compounds went through this assay and about 400 (5.1%) showed an effect of 50% or more. The list comes from a sample in which strong results are over-represented; it also holds similar structures and randomly drawn compounds.

Molecular target: Parkinson's disease protein 7 (PARK7/DJ1) (human, UniProt Q99497)
Experiment: primary screen, percent inhibition; read as competition with a fluorescent probe by fluorescence polarization; higher = more effect of the substance
Conditions: 100 µM
Procedure: The screen was conducted using the conditions as described above in 1536-well plates (Corning 3724) with a reaction volume of 8 μL per well. The compound library containing 7887 covalent fragments was purchased at Enamine Ltd. and received as 100 mM DMSO stocks in 384 well LDV Echo plates (Labcyte LP-0200). Stock solutions of 0.26 μM PARK7 and 80 nM JYQ-107 were prepared. Using a Labcyte Echo550 acoustic dispenser, 8 nL of the DMSO stock solution of the library compounds was transferred from the source plates into the empty 1536-well screening plates to obtain a 100 μM final compound concentration. Next, PARK7 (6 μL, final concentration 0.2 μM) was dispensed using a Biotek MultiflowFX liquid dispenser and incubated for 2 h, followed by dispensing the probe JYQ-107 (2 μL, final concentration 20 nM). After 2 h incubation, the FP signal was recorded on a BMG Labtech PHERAstar plate reader (λex/em 480/520 nm). The relative loss of FP signal compared with reference controls was used to calculate the remaining enzyme activity.

Chain of Parkinson's disease protein 7 (PARK7/DJ1) (Q99497 whole entry, looked up): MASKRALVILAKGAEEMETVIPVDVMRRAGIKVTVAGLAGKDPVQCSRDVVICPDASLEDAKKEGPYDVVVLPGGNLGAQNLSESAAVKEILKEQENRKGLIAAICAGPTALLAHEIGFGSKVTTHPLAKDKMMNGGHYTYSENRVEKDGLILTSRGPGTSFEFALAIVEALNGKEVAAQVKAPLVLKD

Structure (SMILES)	Inhibition %
COCc1n[nH]c(=O)o1	2.07%
C=CC(=O)NCc1ccc2c(c1)OCO2	11.2%
N#Cc1nc2cc(N)ccc2s1	55.6%
O=C(Nc1cccc(S(=O)(=O)F)c1)c1sccc1OC(F)F	93.1%
C=CC(=O)Nc1cnn(C(C)C)c1C1CC1	10.5%
ClCCCc1nc2ccccc2o1	16.4%
CN1CCC2(CCCN2C(=O)c2cccc(S(=O)(=O)F)c2)CC1	10.6%
C=CC(=O)N1CCN(c2ncccn2)CC1	9.58%
c1ncc(C2OCCO2)s1	38.6%
O=C(CCc1ccc(S(=O)(=O)F)cc1)N1CCCCC1	12.4%
N#CC(=Cc1cc2cc(F)ccc2o1)C(N)=O	6.05%
O=C(C=Cc1ccccc1)c1ccc(S(=O)(=O)F)cc1	10.9%
O=C(NCCS(=O)(=O)F)c1ccccc1	13.4%
CC1CC1C(=O)N1CCC(S(=O)(=O)F)CC1 (stereo not shown)	72.2%
O=C(Nc1cccc(S(=O)(=O)F)c1)c1ccoc1C(F)(F)F	96.8%
Cc1ccc(N)cc1S(=O)(=O)F	95.9%
COc1ccc(OC)c(C(=O)CCl)c1	11.8%
COc1nc(C#N)sc1C	2.94%
O=C(CCl)N1CCC(C(=O)N2CCCCC2)CC1	18.3%
Cl.O=C(CCl)Nc1ccncc1	14.4%
C=CC(=O)N1CCC(C)(N2CCOCC2)CC1	10%
O=S(=O)(F)CCn1nnc2ccccc21	8.8%
N#Cc1nccn1Cc1cccc(F)c1F	4.63%
NC(=O)c1ccsc1NC(=O)CCCl	9.06%
C=CC(=O)N1CCC(CC(=O)NC)CC1	5.8%
Cc1nc(S)c(C#N)c(C)c1C	3.15%

Structure (SMILES)	Inhibition %
CCC1CN(C(=O)CCl)CCO1 (stereo not shown)	33.6%
C=CC(=O)Nc1ccc2c(c1)OCCCO2	3.17%
N#Cc1cc(N2CC(O)CC2c2cccc(F)c2)ccn1 (stereo not shown)	12.9%
CCn1cc(NS(=O)(=O)C=Cc2ccccc2)cn1	81.4%
C=CC(=O)N1CC(C)(C)C1c1cccs1 (stereo not shown)	8.35%
Nc1ccc(S(=O)(=O)F)c(F)c1	12.3%
O=C(CCl)Nc1nc(-c2cccs2)cs1	11.6%
C=CC(=O)NC1CC(NC(=O)C2CCC2)C1 (stereo not shown)	7.98%
C=CC(=O)N1CC2(CCOCC2)C1C(C)C (stereo not shown)	7.75%
COC(=O)c1ccc(NC(=O)CCl)cc1	60.9%
C=CC(=O)NCc1noc2c1CCCC2	4.47%
O=C(CCl)N1CCNCC1.O=C(O)C(F)(F)F	7.16%
O=C(CCl)Nc1ccc2[nH]c(C(F)(F)F)nc2c1	45%
CNC(=O)Oc1cccc(O)c1	37.6%
O=C(CCl)Nc1cc(C(F)(F)F)ccc1-n1cncn1	32.5%
C=CC(=O)N1CCOc2ccccc21	9.1%
N#Cc1nc(-c2ccco2)oc1N1CCNCC1	9.97%
CC1(C)OB(c2cccc3scnc23)OC1(C)C	3.85%
COc1ccc(B2OC(C)(C)C(C)(C)O2)c(C#N)c1	7.16%
CN(CC(=O)Nc1ccccc1C(F)(F)F)C(=O)CCl	17.5%
Cc1cc(C(=O)CCl)c(C)n1C(C)C	96.9%
CN(C(=O)CCl)C1CC1	-0.367%
N#Cc1n[nH]c2ccccc12	5.12%
COc1ccccc1CNC(=O)n1ccnc1	5.2%
C=CC(=O)N1CCc2c(cccc2C(F)(F)F)C1	-3.37%
ClCCCn1cccn1	5.21%

Structure (SMILES)	Inhibition %
C=CC(=O)NCC1(C)CC(F)(F)C1	5.99%
COc1cccc(NC(=O)CN(C)C(=O)CCl)c1	95.9%
CC1CCN(C(=O)C=Cc2cn(C)c(=O)n(C)c2=O)CC1	10.9%
CC1CC1C(=O)N1CCCCC1CCS(=O)(=O)F (stereo not shown)	57.7%
O=C(Nc1ccccc1)C1CCN(C(=O)CCl)CC1	12.6%
CC(C)c1ccc(C(C)NC(=O)CCl)cc1 (stereo not shown)	6.77%
NC(=O)CCN(C(=O)CCl)c1ccccc1	67.4%
N#Cc1[nH]ccc2nccc1-2	18.7%
Cn1cc(NS(=O)(=O)c2cccc(S(=O)(=O)F)c2)ccc1=O	103%
O=C(N1CCC1c1ccccc1)n1ccnc1 (stereo not shown)	11.7%
CC(C)(C(=O)CCl)N1C(=O)c2ccccc2C1=O	5.76%
CC(C)CNc1oc(Cc2ccccc2)nc1C#N	6.85%
N#Cc1cnccc1S	92.5%
CN(Cc1ccsc1)C(=O)CCl	37.6%
Cc1cccc(C)c1N1C(=O)CN=C1S	1.33%
O=C(O)c1ccc(S(=O)(=O)F)cc1	49.1%
Cc1ccc(F)c(OS(=O)(=O)c2cn[nH]c2C)c1	11.7%
Cn1nccc1[C@@H]1OCC[C@H]1CN1CC=C(B(O)O)CC1	44.8%
CC1(C)C(=O)NC1c1ccco1 (stereo not shown)	1.96%
CNC(=O)CNS(=O)(=O)C=Cc1ccccc1	6.07%
Cc1ccc(S(=O)(=O)F)cc1	2.62%
C=CC(=O)Nc1cc2ccccn2n1	30.2%
O=C(CCl)Nc1ccc(OC(F)(F)F)cc1	86%
COc1cc(C=C(C#N)C(=O)NC(C)C)cc(Cl)c1O	-0.272%
O=C(O)C1COCCN1C(=O)C=Cc1ccc(Cl)s1 (stereo not shown)	13.1%
N#Cc1ncn(CC(=O)N(C2=CCCCC2)C2CC2)n1	29.4%

Structure (SMILES)	Inhibition %
C=CC(=O)N1CCOc2c(F)ccc(F)c21	9%
C=CC(=O)N1CC(Cc2cccs2)C1	12.5%
C=CC(=O)Nc1cccc2c1CN(CC(C)C)C2	8.44%
CC(C)CN1CCN(c2ccc(C#N)nc2)C(C)C1=O (stereo not shown)	5.84%
O=C(CCl)c1cc(F)ccc1O	38.8%
C=CS(=O)(=O)c1ccccc1	9.43%
N#CN(Cc1ccno1)c1ccc(F)cc1	15.5%
CS(=O)(=O)c1ccc(NC(=O)CCl)cc1	51.8%
Cc1cccc(Oc2ccc(NC(=O)CCl)cc2)c1	81.6%
Cc1cc(NC(=O)CCl)ccc1Br	32.6%
Cc1ccc(N)cc1B1OC(C)(C)C(C)(C)O1	14.1%
COc1ccc2[nH]c(CCCCl)nc2n1.Cl	23.2%
Cc1cc(Br)ccc1NC(=O)CCl	19.7%
O=S(=O)(F)c1ccc(S(=O)(=O)F)cc1	7.58%
CC(C)CC(=O)NNS(=O)(=O)c1cccc(S(=O)(=O)F)c1	98.2%
CCC(CSC)Nc1ccc(C#N)nc1 (stereo not shown)	11.4%
COc1ccc(CN(C(=O)CCl)C2CC2)cc1	15.6%
C=CC(=O)N[C@H]1C[C@H](C)S(=O)(=O)c2sccc21	7.51%
C=CC(=O)N1CC23CCCCC2(COC3)C1 (stereo not shown)	8.4%
N[C@@H]1CCN(C(=O)C=Cc2cc3ccccc3o2)C1	18.2%
N#Cc1ncccc1OCCc1ccccc1	13.6%
N#Cc1ccc(N2CC(O)CC2c2cccc(F)c2)cn1 (stereo not shown)	3.63%
CCC1(C)NC(=O)N(NC(=O)CCl)C1=O (stereo not shown)	9.56%
N#CC(=Cc1ccccc1)C(=O)Nc1nncs1	3.58%
CN(C)C=C(C#N)c1ccccn1	19.1%
CN(c1ccc(C(=O)CCl)cc1)S(C)(=O)=O	94.3%

Structure (SMILES)	Inhibition %
Cc1nn(-c2ccccc2)c(O)c1C(=O)CCl	64.4%
N#Cc1nccn1Cc1ccc(F)cc1F	68.3%
CC(=O)NCc1ccc(C(=O)CCl)o1	92.2%
O=C(CCl)Nc1ccc(Br)cc1	70.1%
C=CC(=O)NCC1COC(=O)N1 (stereo not shown)	13.5%
CN(C(=O)C(C#N)=Cc1ccco1)c1ccc(F)cc1	8.11%
CCn1nc2c(cc1=O)CN(C1CC(C)OC1=O)CC2 (stereo not shown)	61.4%
O=C(CCl)Nc1cc(Cl)ccc1C(=O)O	47.9%
Cl.O=C(CCl)Nc1cccnn1	26.1%
O=C1CC(c2ccccc2)N1 (stereo not shown)	7.05%
CC1(C)OB(c2ccncc2)OC1(C)C	4.41%
CCn1ncc(C(=O)CCl)n1	87.8%
CCC(NC(=O)CCl)c1ccc(Cl)cc1 (stereo not shown)	14.1%
C=CC(=O)NCC1CCSC1 (stereo not shown)	5.45%
N#Cc1ccnc(C(=O)O)c1	1.71%
NC(=O)c1ccsc1NC(=O)CCl	84.7%
CCN(CC)CCn1c(S)nc2ccccc2c1=O	4.52%
Cl.ClCCn1cc(-c2ccccc2)cn1	6.06%
Cc1ccc(CN(C)C(=O)CCl)cc1	68.9%
COc1cc(OC)c(C(=O)CCl)c(OC)c1	5.2%
CC(C)C(=O)Nc1ccc(C(=O)CCl)cc1	2.39%
C=CC(=O)N1CCCN(CC2CCCO2)CC1 (stereo not shown)	13.1%
O=C(CCl)Nc1ncc([N+](=O)[O-])s1	96.3%
O=C(CCl)NCC(=O)N1CCCC1	2.12%
Fc1ccc(C2CO2)nc1 (stereo not shown)	4.53%
Cc1nc(C2CC2)nc(S)c1C(=O)O	51.1%
